Screening data (PubChem)
TDP1 cell noCPT = qHTS for Inhibitors of human tyrosyl-DNA phosphodiesterase 1 (TDP1): qHTS in cells in absence of CPT; Potency, µM (highest dose often 46.2 µM), inactives show at the highest dose activity change, negative = growth inhibition, hits mostly inhibitors; AID 686978, 2013; DT40 Tdp1-/- hTDP1 cells, no CPT, ATP luminescence, 48 h; hit rate 15% among 420,000; also: % is scaled to controls: 0 for no effect and ±100 for the full control effect; nearly all actives have a fitted effect of over 55% in size
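Stably hTDP1-transfected Tdp1-null chicken DT40 cells were treated with library compounds minus camptothecin and grown for at least 48 hr at 37 °C, after which cellular ATP was quantified by luminescence.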
HepG2 viability = HepG2 cytotoxicity, counter-screen for TGF-b inhibitors. HepG2 CAGA-GFP viability, ATP luminescence, 18 h. Potency, µM (titrated, usually from 46.1 µM), for inactives: top-dose activity change, negative = cytotoxicity, actives largely listed as cytotoxic. hit rate 0.76% among 410,000. AID 588856
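HepG2 CAGA-GFP cells (1000/well, DMEM with 1% FBS) received compound, then TGF-beta at 500 pg/mL final, and were incubated 18 hours at 37 degrees C. Viability was read by CellTiter-Glo luminescence. Media-only wells were set as complete cell-killing and DMSO as no toxicity.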
TGFb inhibitor = inhibitors of TGF-b signaling; HepG2 CAGA-GFP TGF-b/SMAD3 reporter, GFP fluorescence, 18 h; TGF-beta stimulated, 500 pg/mL final; Potency, µM (titrated, usually from 46.1 µM), for inactives: at the top dose activity, negative = inhibition, actives largely listed as inhibitors; hit rate 1.2% among 410,000; AID 588855; also: % is scaled to controls: 0 for no effect and ±100 for the full control effect; nearly all actives have a fitted effect of over 65% in size
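Inhibition was scored as loss of TGF-beta-induced (500 pg/mL final, 18 hours, 37 degrees C) GFP in HEPG2 cells carrying a CAGA-GFP reporter, in DMEM with 1% FBS. Well GFP was summed per cell; Activity was normalised to unstimulated and stimulated DMSO wells, then concentration-response fitting.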
HT1080NT lethal = kills 2HG-producing HT-1080-NT fibrosarcoma cells; HT-1080-NT fibrosarcoma viability, CellTiter-Glo ATP luminescence, 48 h; Potency, µM (highest dose often 46.1 µM), for the others: top-dose activity, negative = less viability, most hits filed as cytotoxic; hit rate 1.6% among 360,000;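 also: NT is the 2HG producing partner of a matched IDH1 knockdown line; 0% = DMSO-treated cells and -100% = media-only wells without cells; nearly all actives have a fitted effect of over 55% in size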
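750 cells/well, RPMI + 5% FBS; 2 h settle, compound pin-transfer, 48 h at 37 degrees C. CellTiter-Glo 10 min RT, luminescence. Normalized to DMSO and media-only wells.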
HT1080 IDH1KD tx = toxicity to HT-1080 IDH1 knockdown cells (counter line). HT-1080 IDH1 knockdown viability, ATP luminescence, 48 h. Potency, µM (highest dose often 46.1 µM), for inactives: top-dose activity, negative = toxicity, actives largely listed as cytotoxic. hit rate 2% among 360,000. AID 686971;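 also: 0% = DMSO wells and -100% = cell-free medium wells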
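IDH1KD HT-1080 cells, 750/well, RPMI + 5% FBS; compound pinned after 2 h settling; 48 h, 37 °C; CellTiter-Glo luminescence; % activity normalised to DMSO and no-cell wells; curves fitted, classed by r2 and efficacy.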
TDP1 cell CPT = DT40-hTDP1 cell growth loss with CPT. chicken DT40 Tdp1-/-;hTDP1 cells + 20 nM CPT, ATP luminescence, 48 h. Potency, µM (top dose mostly 46.2 µM), inactives show top-dose activity change, negative = growth inhibition, most hits filed as inhibitors. hit rate 12% among 420,000. AID 686979; also: % is scaled to controls: 0 for no effect and ±100 for the full control effect; nearly all actives have a fitted effect of over 55% in size
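Cell growth measured by CellTiter-Glo luminescence after a minimum 48 h, 37 C compound exposure with 20 nM CPT in Tdp1-knockout DT40 cells stably expressing hTDP1, seeded 400/well; qHTS titration format.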
Starred values were filed as active, the others as inactive; ? = inconclusive; . = no result given; ! = not active in a repeat; [ ] = remark or other dose. Shown are actives, neighbours in structure and some others; about 17% of the full set was active somewhere. Calls follow the shape of the dose curve; as a rule, active = well fitted curve in the direction sought with a large enough effect; inconclusive = small, poorly fitted or top-dose-only effect, or another doubt; inactive = no such curve, though single readings can be large; an effect the other way counts as inactive or inconclusive. Potency is read from the fitted curve at half-maximal effect.

SMILES	TDP1 cell noCPT	HepG2 viability	TGFb inhibitor	HT1080NT lethal	HT1080 IDH1KD tx	TDP1 cell CPT
CCOC(=O)C1(C)CCCCN1C(=O)c1ccc(F)c(C)c1 (stereo not drawn)	?	-6%	7%	7%	10%	-66%
CC(=O)c1ccc(S(=O)(=O)N2CCN(c3ccnc4cc(Cl)ccc34)CC2)cc1	7.3µM*	-8%	-4%	-15%	-15%	8.2µM*
O=C(CSc1nc(Nc2ccccc2)nc(N2CCOCC2)n1)Nc1ccc2c(c1)OCCO2	-27%	-39%	9%	9%	-7%	-26%
COc1cc(C(=O)Nc2cc(C)nn2-c2ccccc2)cc(OC)c1OC	?	-17%	-24%	-1%	-21%	-35%
CC(Cc1cccnc1)NC(=O)c1cc(COc2ccc(F)cc2F)on1 (stereo not drawn)	21µM*	-3%	12%	1%	3%	16µM*
CN1[C@@H](Cc2ccccc2)COc2cc(N3CCSCC3)ccc2S1(=O)=O	16µM*	.	.	3%	-14%	?
COc1ccc(Nc2ncccc2C(=O)Nc2ccccc2)cc1	29µM*	-80%	22%	-4%	-25%	23µM*
CCC(=O)c1cn(CC(=O)Nc2cccc(C)c2)c2ccccc12	-2%	-24%	-7%	0%	-12%	-11%
O=C(NCC(c1cccs1)S(=O)(=O)c1cccs1)c1ccc(C(F)(F)F)cc1 (stereo not drawn)	?	-29%	?	.	.	?
Cc1ccc(C)c(S(=O)(=O)N2CCCOC2CNC(=O)C(=O)NCCC2=CCCCC2)c1 (stereo not drawn)	23µM*	-40%	-17%	6%	4%	?
Cc1ccc2c(c1)c1c(n2CC(O)CN2CCC(C)CC2)CCCC1 (stereo not drawn)	26µM*	-63%	?	-12%	-3%	?
O=C1/C(=C/c2ccc(N3CCCC3)cc2)NC(=S)N1C1CC1	16µM*	-26%	43%	6.3µM*	7.9µM*	16µM*
OCC1(CCOc2ccccc2)CCN(Cc2cn[nH]c2-c2ccc(F)cc2)CC1	?	-33%	?	?	23µM*	3%
Cc1ccc(Sc2c(C(=O)Nc3ccc(F)cc3F)c(C(F)(F)F)nn2C)cc1	?	-16%	14%	3%	-17%	18µM*
O=C(CSc1ccc(-c2ccco2)nn1)Nc1ccc(F)cc1F	?	-31%	?	-2%	-1%	?
O=C(Cn1ncc2c1-c1ccccc1OC2)N1CCN(c2ccccc2)CC1	16µM*	-6%	-5%	.	.	-30%
CCC(=O)Nc1cc(OC)c(NC(=O)c2ccccc2)cc1OC	-20%	-12%	-4%	19%	16%	-23%
CC1(C2CCN(Cc3c[nH]c4ccccc34)CC2)NC(=O)N(CCN2CCOCC2)C1=O (stereo not drawn)	-24%	.	.	.	.	5%
Cc1ccc(C)c(N2CCN(C(=O)c3cc(S(=O)(=O)N4CCOCC4)ccc3F)CC2)c1	13µM*	-3%	8%	-4%	-10%	15µM*
Cc1ccc(NC(=O)CSc2nnc(N)s2)c(C)c1	1%	1%	-2%	.	.	-3%
Cc1ccc2nc(-c3ccc(F)cc3)c(Cc3ccccc3C(F)(F)F)n2c1	?	-46%	?	?	?	?
COc1ccc(OC)c(CNC(=O)C(C)n2nc(C)c3c(C)n(-c4ccccc4)nc3c2=O)c1 (stereo not drawn)	-1%	-14%	-17%	-5%	-7%	-13%
Fc1ccc(C(c2nnnn2C2CCCCC2)N2CCCC2)cc1 (stereo not drawn)	-25%	1%	8%	2%	7%	-1%
COc1ccc(CCNC(=O)c2cc(=O)c3ccc(C)cc3o2)cc1OC	21µM*	-27%	-9%	-2%	-9%	?
CC(C)N(C)c1ncnc2c1ncn2[C@H]1CN(Cc2cccs2)C[C@@H](CO)O1	?	-2%	13%	-1%	15%	?
SMILES	TDP1 cell noCPT	HepG2 viability	TGFb inhibitor	HT1080NT lethal	HT1080 IDH1KD tx	TDP1 cell CPT
CC1CN(C(=O)N2CCC(C(=O)NCc3ccco3)CC2)c2ccccc2O1 (stereo not drawn)	-19%	-5%	-8%	.	.	5%
COc1ccccc1NC(=O)COC(=O)c1c(C)nn(-c2ccccc2)c1C	18µM*	-33%	-20%	-2%	-16%	18µM*
Cc1ccccc1OCC(=O)NCCc1nc2ccccc2[nH]1	?	1%	-18%	0%	4%	-23%
COc1cc(/C=C(\CC(=O)O)c2nc3ccccc3s2)cc(OC)c1O	?	8%	-2%	-22%	-16%	-16%
C/C(N)=C(/C#N)C(=O)COC(=O)c1cc2c(s1)CCC(C)C2 (stereo not drawn)	-29%	0%	4%	-17%	-11%	-8%
Cn1cnc(S(=O)(=O)N2CCCCC2c2cc(C(=O)Nc3ccccc3Cl)no2)c1 (stereo not drawn)	-17%	-1%	23%	1%	-1%	-18%
CC(=O)NO	1.7µM*!	-3%	-1%	46%	16%	?
c1ccc(C[n+]2csc3ccccc32)cc1	1µM*	-21%	-12%	?	?	1µM*
O=C(Nc1ccc(F)cc1F)C1CCCN(c2ncnc3c2nc2n3CCCCC2)C1 (stereo not drawn)	15µM*	-17%	-13%	-23%	-11%	13µM*
Cc1onc(-c2c(Cl)cccc2Cl)c1-c1nnc(-c2ccc(Cl)cc2)o1	16µM*	10%	-1%	-21%	-28%	?
O=C(NC1CCN(Cc2ccccc2)CC1)c1cccc(NS(=O)(=O)c2ccc(Br)cc2)c1	?	-39%	?	-17%	-12%	18µM*
COc1ccc(NC(=S)N/N=C/c2ccc(F)cc2)cc1OC	?	45%	?	14%	11%	?
